Screens as filed in PubChem.
Sampled rows, rich in hits. Any-hit rate of the full collection: about 3.5%.
GPR151 ag: human GPR151 activation. Q8TDV0. PathHunter beta-arrestin GPR151 cells, luminescence. activation, % at 11.2 µM. 650,000 tested, 1% active. AID 1508602; in the data active means activation above about 4.9%
Target sequence (Q8TDV0 whole entry, looked up): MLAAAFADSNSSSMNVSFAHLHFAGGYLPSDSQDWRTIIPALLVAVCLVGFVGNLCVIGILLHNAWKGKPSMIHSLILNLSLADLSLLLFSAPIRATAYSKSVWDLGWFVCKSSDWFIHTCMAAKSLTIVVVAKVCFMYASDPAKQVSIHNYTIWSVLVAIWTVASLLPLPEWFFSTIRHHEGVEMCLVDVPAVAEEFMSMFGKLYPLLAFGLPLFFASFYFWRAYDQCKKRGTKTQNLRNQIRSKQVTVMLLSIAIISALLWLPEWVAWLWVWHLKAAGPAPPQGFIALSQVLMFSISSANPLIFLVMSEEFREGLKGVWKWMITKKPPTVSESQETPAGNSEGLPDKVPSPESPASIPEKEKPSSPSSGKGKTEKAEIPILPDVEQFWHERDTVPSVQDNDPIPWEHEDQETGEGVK
MITF primary: blocks human microphthalmia-associated transcription factor; 650,000 tested, 0.91% active; inhibition, % at 2.6 µM; AlphaScreen MITF homodimerization, bead proximity signal; in the data active means inhibition above about 50%
FBW7 activator: activators of human E3 ligase FBW7 | Q969H0 | 650,000 tested, 0.13% active | normalized activity (activation), % at 26.1 µM | AlphaScreen FBW7–phospho-cyclin E peptide binding, activator screen; in the data active means normalized activity above about 1.9%;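 further: purified mutant Fbw7 with reduced substrate affinity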
TEAD-YAP block: TEAD-YAP interaction inhibition | inhibition, % at 9.12 µM | HEK-TIYL cells, TEAD-Gal4/YAP UAS-luciferase luminescence | 640,000 tested, 1.4% active; in the data active means inhibition above about 32%
MITF inh conf: human MITF inhibition, confirmation. shares compounds with MITF primary. AlphaScreen MITF homodimerization, biotin/His-MITF beads. inhibition, % at 2.6 µM. 4,700 tested, 16% active. AID 1259372;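 active means inhibition above a cutoff derived from the DMSO control wells, cut at about 28% in these data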;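 further: inhibitors lower the bead chemiluminescence by keeping MITF from dimerizing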
AS interf DR: counter-screen: compounds optically interfering with AlphaScreen. shares compounds with MITF primary. AlphaScreen optical interference counterscreen, cell-free. IC50, µM. 480 tested, 6% active. AID 1259373; call rule not given here
AS interf ctr: AlphaScreen optical interference, counter-screen; shares compounds with MITF primary; LysRS AlphaScreen counterscreen, signal interference, triplicate; inhibition, % at 2.6 µM; 4,700 tested, 7.6% active; AID 1259376;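 active means inhibition above a cutoff derived from the DMSO control wells, cut at about 30% in these data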
Hits are given with their value; 0 = inactive; - = not tested or not shown; ! = not active in a repeat.

SMILES | GPR151 ag | MITF primary | FBW7 activator | TEAD-YAP block | MITF inh conf | AS interf ctr | others
CC(NC(=O)OCc1ccccc1)c1nc2ccccc2[nH]1 (stereo not given) | 0 | 0 | 0 | 0 | - | -
CCCCC[C@H](O)/C=C/[C@H]1C=CC(=O)[C@@H]1CCCCCCC(=O)NCCCCCNC(=O)CCCCC1SC[C@@H]2NC(=O)N[C@H]12 (stereo not given in full) | 0 | 124 | - | - | 123 | 101
O=C(/C=C/c1ccco1)NC(=S)Nc1ccccc1 | 0 | 0 | 0 | 0 | - | -
Cc1cc(=O)n(C)c(=O)n1CCCCNCCO | 0 | 72 | 0 | 0 | 0 | 0
CN1CCC(N(C)Cc2c(F)cccc2Cl)CC1 | 0 | 52.5 | 0 | 0 | 0 | 0
Cc1cc(I)cc2c1NC(C(=O)O)C1CC=CC21 (stereo not given) | 0 | 0 | 0 | 0 | - | -
O=C(Cc1cn(-c2ccc(NCCN3CCOCC3)nn2)c2ccccc12)NCCCN1CCCC1=O | 0 | 59 | 0 | 0 | 0 | 0
CC1CCCCC1Nc1ccc([N+](=O)[O-])cc1C#N (stereo not given) | 0 | 0 | 0 | 0 | - | -
COc1ccc(CN2CCN(Cc3ccccc3C)CC2)cc1OC | 0 | 62 | 0 | 0 | 0 | 0
O=[N+]([O-])c1cc(CN2CCCCC2)c2cccnc2c1O | 0 | 112 | 0 | 0 | 106 | 100
CCOc1ccccc1NS(=O)(=O)c1ccc(OC)c(C)c1 | 0 | 0 | 0 | 0 | - | -
CN1CCCN(CC(=O)N2CCc3ccccc32)CC1 | 0 | 77.6 | 0 | 0 | 0 | 0
COc1cc(NC(=O)c2ccccc2F)c(C(=O)O)cc1OC | 0 | 0 | 0 | 0 | - | -
O=C(OC1CCCC1=O)c1ccc(Cl)c(S(=O)(=O)N2CCOCC2)c1 (stereo not given) | 0 | 66 | 0 | 0 | 51 | 0 | AS interf DR=0
COc1ccc(C(=O)N2CCC(N3CCCC3)CC2)cc1 | 0 | 0 | 0 | 0 | - | -
COc1ccc(OC)c(CN2CCN(Cc3ccc(SC)cc3)CC2)c1 | 0 | 76.0 | 0 | 0 | 0 | 0
CCOc1cc(CN2CCN(C3CCCC3)CC2)ccc1OC | 0 | 53 | 0 | 0 | 0 | 0
COc1ccc(/C(C)=N/OCC(=O)Nc2sc3c(c2C#N)CCCCC3)cc1 | 0 | 0 | 0 | 0 | - | -
COc1ccccc1-c1cc(C(=O)N2CCCCC2C)[nH]n1 (stereo not given) | 0 | 0 | 0 | 0 | - | -
CCCCNCCOc1ccccc1OCC | 0 | 60.8 | 0 | 0 | 33.1 | 0 | AS interf DR=0
NC(=O)c1ccc(NC(=O)CN2CCc3ccccc3C2)cc1 | 0 | 0 | 0 | 0 | - | -
COc1cccc(OC)c1C(=O)N1CCN(Cc2cccc(Br)c2)CC1 | 0 | 64 | 0 | 0 | 0 | 0
O=C(O)c1cccc(NS(=O)(=O)c2ccc(Cl)c(Cl)c2)c1 | 0 | 0 | 0 | 0 | - | -
C=Cn1ccnc1P(c1ccccc1)c1nccn1C=C | 0 | 104.1 | 0 | 0 | 110.2 | 100.3
O=C(Cc1ccccc1)n1nc(-c2cccnc2)nc1NCc1cccs1 | 0 | 57 | 0 | 0 | 0 | 0
SMILES | GPR151 ag | MITF primary | FBW7 activator | TEAD-YAP block | MITF inh conf | AS interf ctr | others
CC(C)NC(=O)c1cccc(NC(=O)Nc2ccc(-c3ncnc4[nH]cc(Cl)c34)cc2)c1 | 0 | 77.9 | 0 | 0 | 88.0 | 0 | AS interf DR=0
O=C(O)/C=C\C(=O)Nc1cccc2ccccc12 | 0 | 0 | 0 | 0 | - | -
Cc1ccc(Cl)cc1N1CCN(C(=O)c2ccc(=O)[nH]c2)CC1 | 0 | 0 | 0 | 0 | - | -
COc1cc(C(=O)N2CCN(C3CCC(c4ccccc4)CC3)CC2)cc(OC)c1OC (stereo not given) | 0 | 51 | 0 | 0 | 0 | 0
Cc1ncc(CO)c(/C=N/NC(=S)Nc2cccc(S(=O)(=O)N(C)C)c2)c1O | 0 | 68.4 | 0 | 0 | 0 | 0
Cc1ccc2c(c1)NC(=O)C(Cl)(C(F)(F)F)O2 (stereo not given) | 0 | 0 | 0 | 0 | - | -
COc1ccc2nc(N3CCN(C(=O)c4cc(C)n(C)n4)CC3)sc2c1 | 0 | 0 | 0 | 0 | - | -
CC(C)CNC(=O)c1cn(C2CCCCC2)cc(C(=O)NCCc2cccnc2)c1=O | 0 | 51 | 0 | 0 | 0 | 0
COc1ccc(Br)cc1C(=O)N/C(=C\c1cccc([N+](=O)[O-])c1)C(=O)Nc1cc(Cl)ccc1C | 0 | 0 | 0 | 0 | - | -
CSc1ccc(CN2CCN(S(=O)(=O)Cc3ccccc3)CC2)cc1 | 0 | 72 | 0 | 0 | 0 | 0
CC(=O)Nc1ccc2nc(NC(=O)C3CCCCC3)sc2c1 | 0 | 0 | 0 | 0 | - | -
CCOC(=O)C1=C(C)N=c2s/c(=C\c3ccc(OC)cc3OC)c(=O)n2C1c1cccs1 (stereo not given) | 0 | 0 | 0 | 0 | - | -
CCc1ccc(CNc2ccc(N3CCOCC3)c(C(=O)O)c2)cc1 | 0 | 52 | 0 | 0 | 0 | 0
